Reference: PubChem BioAssay AID1159580 (chemical genetic matrix, 2015)
Out of some 5,500 compounds screened, about 2,000 (36%) were called active. Not shown: some 18% with an inconclusive outcome. No stated cut-off is given here; in the data, active means normalized growth mostly below about 0.91 (no sharp cut-off); inconclusive means no clear call, values can overlap the other calls; inactive means mostly above about 0.92. The list shows a part of the results.

Experiment: chemical genetic growth profiling, strain panel (AID 1159580);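 further: tested at 20 µM; growth read once vehicle control cultures reached saturation at 30 °C; 1 = growth at the plate median or of vehicle wells; lower values mean less growth of the strain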
Settings: growth OD
[1] = S. cerevisiae deletion strains, locus YAL013W, strain DEP1, active compounds read low
[2] = S. cerevisiae deletion strains, locus YBR229C, strain ROT2, active compounds read low
[3] = S. cerevisiae deletion strains, locus YDL101C, strain DUN1, active compounds read low
[4] = S. cerevisiae deletion strains, locus YDR150W, strain NUM1, active compounds read low
[5] = S. cerevisiae deletion strains, locus YEL061C, strain CIN8, active compounds read low
[6] = S. cerevisiae deletion strains, locus YGR078C, strain PAC10, active compounds read low
[7] = S. cerevisiae deletion strains, locus YGR229C, strain SMI1, active compounds read low
[8] = S. cerevisiae deletion strains, locus YHR030C, strain SLT2, active compounds read low
[9] = S. cerevisiae deletion strains, locus YHR087W, strain rtc3, active compounds read low
[10] = S. cerevisiae deletion strains, locus YJL187C, strain SWE1, active compounds read low
[11] = S. cerevisiae deletion strains, locus YJR043C, strain POL32, active compounds read low
[12] = S. cerevisiae deletion strains, locus YJR075W, strain HOC1, active compounds read low
[13] = S. cerevisiae deletion strains, locus YLR039C, strain RIC1, active compounds read low
[14] = S. cerevisiae deletion strains, locus YLR058C, strain SHM2 (second series), active compounds read low
[15] = S. cerevisiae deletion strains, locus YLR085C, strain ARP6, active compounds read low
[16] = S. cerevisiae deletion strains, locus YLR262C, strain YPT6, active compounds read low
[17] = S. cerevisiae deletion strains, locus YML094W, strain GIM5, active compounds read low
[18] = S. cerevisiae deletion strains, locus YMR219W, strain ESC1, active compounds read low
[19] = S. cerevisiae deletion strains, locus YMR263W, strain SAP30, active compounds read low
[20] = S. cerevisiae deletion strains, locus YNL153C, strain GIM3, active compounds read low
[21] = S. cerevisiae deletion strains, locus YNL298W, strain CLA4 (second series), active compounds read low
[22] = S. cerevisiae deletion strains, locus YNL322C, strain KRE1, active compounds read low
[23] = S. cerevisiae deletion strains, locus YNR030W, strain Alg12, active compounds read low
[24] = S. cerevisiae deletion strains, locus YOL006C, strain TOP1, active compounds read low
[25] = S. cerevisiae deletion strains, locus YPL055C, strain LGE1, active compounds read low
[26] = S. cerevisiae deletion strains, locus YPL241C, strain CIN2, active compounds read low
[27] = S. cerevisiae deletion strains, locus YPR135W, strain CTF4, active compounds read low
[28] = S. cerevisiae deletion strains, locus YDL134C, strain PPH21, active compounds read low
[29] = S. cerevisiae strains, strain wild type, active compounds read low

Measured: normalized growth

Cc1cc(NS(=O)(=O)c2ccc(NS(=O)(=O)c3ccc(Cl)cc3)cc2)no1
inactive: [1] 1.03 | [2] 1.02 | [3] 1 | [4] 0.956 | [5] 1.01 | [6] 1 | [7] 1.01 | [8] 1.07 | [9] 0.999 | [10] 1.01 | [11] 1.04 | [12] 1.02 | [13] 1.02 | [14] 1 | [15] 0.983 | [16] 1.07 | [17] 0.988 | [18] 1.01 | [19] 0.956 | [20] 1.02 | [21] 1.03 | [22] 1.01 | [23] 1.02 | [24] 1.06 | [25] 0.902 | [26] 0.995 | [27] 1.08

Cn1nccc1NS(=O)(=O)c1cccc(Cl)c1
inactive: [1] 1.01 | [2] 1.01 | S. cerevisiae deletion strains, locus YCL061C, strain MRC1, active compounds read low 1.02 | [3] 1 | [28] 0.969 | [4] 1.04 | [5] 1.01 | [6] 1.02 | [8] 1.07 | [9] 1.01 | [11] 1.03 | [12] 1.02 | [13] 0.98 | [14] 1.04 | [15] 0.984 | [16] 1.07 | [17] 0.972 | [18] 0.998 | [19] 1.03 | S. cerevisiae deletion strains, locus YMR307W, strain GAS1, active compounds read low 0.957 | [20] 1.01 | [21] 1.03 | [22] 1 | [23] 0.995 | [25] 1 | [26] 0.975 | [27] 1.08 | [29] 1.01

Cc1ccc(S(=O)(=O)Nc2ccc(C)c([N+](=O)[O-])c2)cc1
inactive: [1] 0.995 | [2] 0.988 | [3] 0.95 | [28] 0.994 | [4] 0.958 | [5] 1.03 | [6] 0.986 | [7] 1 | [8] 0.989 | [9] 1.02 | [10] 1.01 | [11] 0.976 | [12] 0.971 | S. cerevisiae deletion strains, locus YKL190W, strain CNB1, active compounds read low 0.988 | [13] 1.02 | [14] 1 | [15] 0.991 | [16] 1.01 | [17] 1.01 | [18] 0.993 | [19] 0.999 | [20] 0.979 | [21] 0.963 | [22] 0.983 | [23] 0.961 | [24] 1.02 | [25] 1.01 | [26] 0.952 | [27] 0.898 | [29] 0.981

O=c1c2cc(NS(=O)(=O)c3ccc(Cl)cc3)ccc2oc2ncccc12
inactive: [1] 0.979 | [2] 1.02 | [3] 0.988 | [28] 1 | [4] 0.961 | [5] 1.04 | [6] 0.979 | [8] 0.998 | [9] 1.06 | [11] 0.976 | [12] 1.03 | [13] 1.03 | [14] 1.02 | [15] 1.04 | [16] 1.07 | [17] 1.08 | [18] 1.02 | [19] 0.991 | [20] 0.993 | [21] 0.997 | [22] 0.994 | [23] 1.02 | [25] 1.04 | [26] 1.01 | [27] 0.984
